Cruzain inh Det = qHTS Assay for Promiscuous and Specific Inhibitors of Cruzain (with detergent); purified cruzain, Z-FR-AMC fluorescence, 0.01% Triton; Potency, µM, for inactives: max response, negative = inhibition, usual class: inhibitors; 200,000 compounds, 0.43% hits;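 further: plate controls were neutral wells for no effect and buffer without enzyme for full effect; nearly all actives have a fitted effect of over 40% in size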
Target sequence (P25779 123-467 limits assumed): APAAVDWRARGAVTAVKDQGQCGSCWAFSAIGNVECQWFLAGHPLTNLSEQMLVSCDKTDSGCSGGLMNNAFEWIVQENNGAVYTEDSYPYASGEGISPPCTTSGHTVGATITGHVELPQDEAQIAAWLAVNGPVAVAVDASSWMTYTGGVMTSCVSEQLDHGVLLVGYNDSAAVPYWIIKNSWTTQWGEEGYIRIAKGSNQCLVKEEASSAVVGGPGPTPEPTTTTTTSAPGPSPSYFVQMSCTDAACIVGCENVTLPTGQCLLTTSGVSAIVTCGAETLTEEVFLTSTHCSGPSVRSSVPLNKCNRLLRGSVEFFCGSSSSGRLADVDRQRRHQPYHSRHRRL
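Cruzain (1.5 nM) preincubated 15 min at RT with compound in 100 mM sodium acetate pH 5.5, 5 mM DTT, 0.01% Triton X-100. Reaction started with 2 uM Z-FR-AMC; AMC fluorescence (ex 360/em 450 nm) change over 60 s gave rate.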
Cruzain inh noDet = qHTS Assay for Promiscuous and Specific Inhibitors of Cruzain (without detergent); purified cruzain, Z-FR-AMC fluorescence, no detergent; 200,000 compounds, 2.3% hits; Potency, µM, inactives show max response, negative = inhibition, actives largely listed as inhibitors;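 further: plate controls were enzyme without inhibitor for no effect and buffer without enzyme for full effect; nearly all actives have a fitted effect of over 40% in size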
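Purified cruzain at 1.5 nM, pre-incubated 15 min with compound at room temperature in 100 mM sodium acetate pH 5.5, 5 mM DTT, 0.00005% Triton X-100. Reaction started with 2 uM Z-FR-AMC; AMC fluorescence increase over 60 s gives rate.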
Numbers without * were called inactive; ? = inconclusive; ! = a repeat was not active. Most compounds without a hit are left out; they make up all but 2.4% or so of the library. The call rests on the fitted dose curve; in most records, active means well fitted curve in the direction sought with a large enough effect; inconclusive means small, poorly fitted or top-dose-only effect, or another doubt; inactive means no such curve, though single readings can be large; an effect the other way counts as inactive or inconclusive. Potency means the concentration at half of the fitted maximal effect.

SMILES	Cruzain inh Det	Cruzain inh noDet
CCOc1c(Cl)cc(CNc2ccc3[nH]c(=O)[nH]c3c2)cc1OC	-3.3%	-1.6%
O=C(CCC1N=C2c3ccccc3N=C(SCc3ccccc3F)N2C1=O)NCc1ccccc1 (configuration not stated)	0.3%	1.9%
Cc1ccc(Cl)cc1-n1c(=O)c2sc3ccccc3c2n(Cc2ccccc2)c1=O	-0.7%	1.2%
O=C(Oc1ccccc1)N1CCC2(CCCN(c3ccc(-c4ccccc4)cc3)C2)CC1	0.4%	12.6µM*
Brc1cccc(-c2nnc(SCc3nc4ccccc4[nH]3)o2)c1	14.1µM*	12.6µM*
CCN(CC)c1ccc(/C=N/N(c2ccccc2)c2ccccc2)c(O)c1	-4.4%	?
Cc1ccc(NC(=O)c2nc[nH]c2C(=O)Nc2ccc(C)cc2)cc1	3.3%	7.94µM*
c1ccc2[nH]c(CSc3ncnc4c3oc3ccccc34)nc2c1	?	15.8µM*
CCc1ccc(CNC(=O)c2cc3c(s2)-c2ccccc2OC3)cc1	-28.6%	-26.2%
COc1ccc2ccc(=O)oc2c1CC=C(C)C	-10.1%	3.7%
O=C(CN(Cc1ccco1)C(=O)Cn1nnc(-c2cccs2)n1)NCc1ccccc1	-0.5%	-1.0%
COc1ccc(C2=Nn3c(nnc3-c3ccccc3)SC2)cc1OC	7.0%	-2.3%
Cc1ccsc1C(=O)OCC(=O)Nc1ccc(Cl)cc1C(F)(F)F	2.9%	-3.0%
C[C@H](O)CON1C(=O)c2ccccc2C1=O	2.4%	-2.5%
O=c1c(O)c(-c2ccc(O)c(O)c2)oc2cc(O)cc(O)c12	?	20µM*!
Cc1ccc(NC(=O)Cn2c(SCc3cccc(F)c3)nc3ccncc32)c(C)c1	-22.5%	-3.3%
O=C(NC(Cc1c[nH]c2ccccc12)C(=O)O)c1ccccc1 (configuration not stated)	-3.3%	-8.0%
C=C(C)CSc1nc(-c2ccccc2)cc(-c2ccc(OC)cc2)c1C#N	-4.1%	-28.7%
O=C(C1=C[C@@H]2[C@H]3C(=O)N(c4ccccc4Cl)C(=O)[C@H]3[C@@H](C(=O)c3ccc(Cl)cc3)N2C=C1)c1ccccc1	-7.7%	-23.8%
COc1ccccc1CNC(=O)c1ccc2nc3[nH]c4ccccc4c3nc2c1	-2.5%	?
Cc1cc2cc(CN(Cc3cccs3)C(c3nnnn3C(C)(C)C)C(C)C)c3nnnn3c2cc1C (configuration not stated)	-2.3%	7.94µM*
Cc1ccc(S(=O)(=O)Oc2ccccc2/C=N/NC(N)=S)cc1	7.08µM*	?
O=[N+]([O-])c1ccc(N/N=C/c2c[nH]c3ccccc23)c(S(=O)(=O)Nc2ccc(Cl)cc2)c1	0.2%	?
CCCOc1ccc(/C=N/Nc2ccccc2[N+](=O)[O-])c(O)c1	-5.9%	10µM*
O=C(Cn1cc(SCc2c(F)cccc2Cl)c2ccccc21)N1CCCCCC1	-7.4%	-23.7%
SMILES	Cruzain inh Det	Cruzain inh noDet
Cc1cccc(C2(c3cccc(C)c3)OC(=O)c3ccccc32)c1	-3.2%	-4.5%
Brc1csc(CN2CCc3nc(Nc4ccccc4)ncc3C2)c1	-9.1%	?
Cc1cc(-c2nnc3n2N=C(c2ccc(-c4ccccc4)cc2)CS3)n[nH]1	-10.3%	25.1µM*
Oc1nc(Nc2ccc(Cl)cc2Cl)sc1/C=C1\C=Nc2ccccc21	-6.4%	25.1µM*
CCc1ccc(CN(Cc2ccco2)c2cnc(S(C)(=O)=O)nc2C(=O)Nc2cccc(C)c2)cc1	-2.0%	?
COc1ccc(Cl)cc1NC(=O)c1cn(C2CCCCC2)c(=O)c2c1c1ccccc1n2C	-1.2%	10µM*
COc1cc(-c2noc(CN3CCN(c4ccccc4)CC3)n2)cc(OC)c1OC	-2.3%	-12.5%
CCN(CC)S(=O)(=O)c1ccc2c(c1)c(=O)c(C(=O)N1CCN(c3ccc(OC)cc3)CC1)cn2C	-11.4%	3.0%
Fc1ccc(COc2ccc(Cl)cc2/C=N/Nc2nc(N3CCCC3)nc(N3CCCC3)n2)cc1	-1.7%	5.01µM*
CCc1cc2c(N=Nc3c(O)[nH]c4ccccc34)ncnc2s1	-1.5%	-13.7%
COc1ccc(/C=N/OCc2nc3c4c(ncn3n2)Oc2ccc3ccccc3c2C4c2ccccc2)cc1 (configuration not stated)	5.0%	1.58µM*
CSC1=NSC2=NC(=O)/C(=C\c3coc4ccccc4c3=O)C(=N)N12	-23.3%	?
CC1CCn2c(nc3cc(C(=O)NCc4ccc(OC(C)C)cc4)ccc32)C1 (configuration not stated)	1.1%	-4.9%
O=C(CSc1nc2ccccc2[nH]1)N1c2ccccc2Sc2ccccc21	-6.0%	-3.1%
O=C(NCc1cccc(Cl)c1)c1ccc(NC(=O)N2CC3CCCN3c3ccccc32)cc1 (configuration not stated)	-3.1%	?
c1ccc(-c2nnc(CSc3nc4ccccc4[nH]3)o2)cc1	-25.0%	12.6µM*
O=C1C(c2[nH]c3ccc(S(=O)(=O)O)cc3c2O)=Nc2ccc(S(=O)(=O)O)cc21	1.3%	-3.3%
CCOC(=O)/C(C#N)=C/c1c[nH]c2ccccc12	-14.9%	0.9%
COc1cc2nc(SCc3ccc(F)cc3)n(Cc3cccs3)c(=N)c2cc1OC	5.3%	?
CCOC(=O)/C=C/CCC/C=C/C(=O)c1ccccc1	-21.2%	-10.3%
COC(=O)c1sc(NC(=O)c2cc(-c3ccccc3)nc3ccccc23)c(C#N)c1C	-5.7%	-19.6%
Cc1ccc(S(=O)(=O)c2cc3cc(C(=O)Nc4ccc(C)cc4C)ccc3oc2=O)cc1	2.0%	-1.6%
CCCCCCNC(=O)c1c(O)c2ccccc2[nH]c1=O	-0.4%	25.1µM*
CCc1c(C)c2cc3c(c(C)c2oc1=O)OCN(CCc1ccccc1F)C3	-5.7%	-3.4%
CCOC(=O)c1c(S(=O)(=O)NCC(=O)N(C)Cc2ccccc2)c(C)n(C)c1C	1.3%	-0.9%
SMILES	Cruzain inh Det	Cruzain inh noDet
CC[C@@H]1C(c2cccc(Cl)c2)=NN(c2ccccc2)[C@H]1C(=O)N1CCOC1=O	-0.7%	-29.9%
COc1cccc(-c2csc(N3CCN(C(=S)Nc4ccc(Cl)cc4)CC3)n2)c1	6.9%	25.1µM*
Cc1nc(NC(=O)c2ccccc2)sc1-c1csc(NCc2ccco2)n1	4.7%	15.8µM*
CS(=O)(=O)N1CCN(c2ccccc2NC(=O)c2ccc3ccccc3c2)CC1	-4.6%	20µM*
Cc1ccc(CCNC(=O)CCSCc2ccc(Cl)cc2)cc1	1.1%	0.1%
O=C(Nc1ccccc1)C1CCCCC1	2.3%	6.9%
CCCCN(C)CCNC(=O)c1nn(-c2ccc(OC)c(Cl)c2)c(=O)c2c1c1ccccc1n2C	0.1%	-1.5%
COc1cccc(-c2csc(N3CCN(C(=S)Nc4ccccc4)CC3)n2)c1	4.3%	?
CC1CCN(c2ccc(/C=N/n3nnnc3N)cc2[N+](=O)[O-])CC1	-1.5%	-10.1%
Cc1ccc(S(=O)(=O)CC(=O)Nc2sc3c(c2C#N)CCCCC3)cc1	-3.0%	-10.1%
